Assay results published in doi:10.1101/2024.03.05.583629.

Target: pT7_6His-AlfaTag-HOXD13 (human, UniProt P35453 263-343)
Test: PADIT-seq
Conditions: dsDNA, one strand shown

Chain of pT7_6His-AlfaTag-HOXD13 (P35453 263-343): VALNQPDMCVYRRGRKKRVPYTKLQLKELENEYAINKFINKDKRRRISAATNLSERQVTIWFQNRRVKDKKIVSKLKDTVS

Row | Sequence | binding signal
1 | CTCGAGGATATCAAGATCTGGCCTCGGCGTTTTATTCGGAACCTCTAGCTAGCCGACTCACTATAGGGATAATCGCCCTGAGCAAAGACC | 1.73 ± 0.0989 log2FC
2 | CTCGAGGATATCAAGATCTGGCCTCGGCACACTAAAAGGAACCTCTAGCTAGCCGACTCACTATAGGGATAATCGCCCTGAGCAAAGACC | 0.427 ± 0.0841 log2FC
3 | CTCGAGGATATCAAGATCTGGCCTCGGCGTAGTAAAAGGAACCTCTAGCTAGCCGACTCACTATAGGGATAATCGCCCTGAGCAAAGACC | 2.18 ± 0.0733 log2FC
4 | CTCGAGGATATCAAGATCTGGCCTCGGCTCCATAAAAGGAACCTCTAGCTAGCCGACTCACTATAGGGATAATCGCCCTGAGCAAAGACC | 2.64 ± 0.0916 log2FC
5 | CTCGAGGATATCAAGATCTGGCCTCGGCATGCCACGCGGAACCTCTAGCTAGCCGACTCACTATAGGGATAATCGCCCTGAGCAAAGACC | -1.08 ± 0.113 log2FC
6 | CTCGAGGATATCAAGATCTGGCCTCGGCTTTTTACACGGAACCTCTAGCTAGCCGACTCACTATAGGGATAATCGCCCTGAGCAAAGACC | 2.25 ± 0.079 log2FC
7 | CTCGAGGATATCAAGATCTGGCCTCGGCCTTGTAAAAGGAACCTCTAGCTAGCCGACTCACTATAGGGATAATCGCCCTGAGCAAAGACC | 2.9 ± 0.088 log2FC
8 | CTCGAGGATATCAAGATCTGGCCTCGGCCTTTTAACAGGAACCTCTAGCTAGCCGACTCACTATAGGGATAATCGCCCTGAGCAAAGACC | 1.89 ± 0.0877 log2FC
9 | CTCGAGGATATCAAGATCTGGCCTCGGCCTTTTAACTGGAACCTCTAGCTAGCCGACTCACTATAGGGATAATCGCCCTGAGCAAAGACC | 1.7 ± 0.0719 log2FC
10 | CTCGAGGATATCAAGATCTGGCCTCGGCTTTTTAACCGGAACCTCTAGCTAGCCGACTCACTATAGGGATAATCGCCCTGAGCAAAGACC | 0.739 ± 0.095 log2FC
11 | CTCGAGGATATCAAGATCTGGCCTCGGCTAGCCACGCGGAACCTCTAGCTAGCCGACTCACTATAGGGATAATCGCCCTGAGCAAAGACC | -1.07 ± 0.127 log2FC
12 | CTCGAGGATATCAAGATCTGGCCTCGGCTTTTTAGGAGGAACCTCTAGCTAGCCGACTCACTATAGGGATAATCGCCCTGAGCAAAGACC | 1.41 ± 0.0944 log2FC
13 | CTCGAGGATATCAAGATCTGGCCTCGGCTTTTTAATTGGAACCTCTAGCTAGCCGACTCACTATAGGGATAATCGCCCTGAGCAAAGACC | 2.41 ± 0.0904 log2FC
14 | CTCGAGGATATCAAGATCTGGCCTCGGCGTCCTAAAAGGAACCTCTAGCTAGCCGACTCACTATAGGGATAATCGCCCTGAGCAAAGACC | 0.117 ± 0.0783 log2FC
15 | CTCGAGGATATCAAGATCTGGCCTCGGCTTTTTAGCGGGAACCTCTAGCTAGCCGACTCACTATAGGGATAATCGCCCTGAGCAAAGACC | -0.0861 ± 0.121 log2FC
16 | CTCGAGGATATCAAGATCTGGCCTCGGCCTAATAAAAGGAACCTCTAGCTAGCCGACTCACTATAGGGATAATCGCCCTGAGCAAAGACC | 3.06 ± 0.0911 log2FC
17 | CTCGAGGATATCAAGATCTGGCCTCGGCGTTTTACCTGGAACCTCTAGCTAGCCGACTCACTATAGGGATAATCGCCCTGAGCAAAGACC | -0.352 ± 0.118 log2FC
18 | CTCGAGGATATCAAGATCTGGCCTCGGCACTCTAAAAGGAACCTCTAGCTAGCCGACTCACTATAGGGATAATCGCCCTGAGCAAAGACC | 0.139 ± 0.11 log2FC
19 | CTCGAGGATATCAAGATCTGGCCTCGGCGTTTTAACTGGAACCTCTAGCTAGCCGACTCACTATAGGGATAATCGCCCTGAGCAAAGACC | 1.39 ± 0.0832 log2FC
20 | CTCGAGGATATCAAGATCTGGCCTCGGCGTTTTATGGGGAACCTCTAGCTAGCCGACTCACTATAGGGATAATCGCCCTGAGCAAAGACC | 3.21 ± 0.0773 log2FC

Row | Sequence | binding signal
21 | CTCGAGGATATCAAGATCTGGCCTCGGCTGTGTAAAAGGAACCTCTAGCTAGCCGACTCACTATAGGGATAATCGCCCTGAGCAAAGACC | 1.46 ± 0.0852 log2FC
22 | CTCGAGGATATCAAGATCTGGCCTCGGCCGCCCAAAGGGAACCTCTAGCTAGCCGACTCACTATAGGGATAATCGCCCTGAGCAAAGACC | -0.802 ± 0.123 log2FC
23 | CTCGAGGATATCAAGATCTGGCCTCGGCGCCGTAAAAGGAACCTCTAGCTAGCCGACTCACTATAGGGATAATCGCCCTGAGCAAAGACC | 1.76 ± 0.0756 log2FC
24 | CTCGAGGATATCAAGATCTGGCCTCGGCCTTTTAACCGGAACCTCTAGCTAGCCGACTCACTATAGGGATAATCGCCCTGAGCAAAGACC | 1.24 ± 0.0724 log2FC
25 | CTCGAGGATATCAAGATCTGGCCTCGGCCTTTTAGACGGAACCTCTAGCTAGCCGACTCACTATAGGGATAATCGCCCTGAGCAAAGACC | -0.199 ± 0.091 log2FC
26 | CTCGAGGATATCAAGATCTGGCCTCGGCATTTTAGCTGGAACCTCTAGCTAGCCGACTCACTATAGGGATAATCGCCCTGAGCAAAGACC | -0.225 ± 0.108 log2FC
27 | CTCGAGGATATCAAGATCTGGCCTCGGCGCGCGCGCGGGAACCTCTAGCTAGCCGACTCACTATAGGGATAATCGCCCTGAGCAAAGACC | -1.01 ± 0.148 log2FC
28 | CTCGAGGATATCAAGATCTGGCCTCGGCTTACTAAAAGGAACCTCTAGCTAGCCGACTCACTATAGGGATAATCGCCCTGAGCAAAGACC | 0.214 ± 0.111 log2FC
29 | CTCGAGGATATCAAGATCTGGCCTCGGCCGCATACGCGGAACCTCTAGCTAGCCGACTCACTATAGGGATAATCGCCCTGAGCAAAGACC | -1.09 ± 0.122 log2FC
30 | CTCGAGGATATCAAGATCTGGCCTCGGCAGTCTAAAAGGAACCTCTAGCTAGCCGACTCACTATAGGGATAATCGCCCTGAGCAAAGACC | -0.665 ± 0.0999 log2FC
31 | CTCGAGGATATCAAGATCTGGCCTCGGCCGCTTACGCGGAACCTCTAGCTAGCCGACTCACTATAGGGATAATCGCCCTGAGCAAAGACC | -0.713 ± 0.125 log2FC
32 | CTCGAGGATATCAAGATCTGGCCTCGGCAGTCCACGCGGAACCTCTAGCTAGCCGACTCACTATAGGGATAATCGCCCTGAGCAAAGACC | -0.993 ± 0.114 log2FC
33 | CTCGAGGATATCAAGATCTGGCCTCGGCTTTTTATCCGGAACCTCTAGCTAGCCGACTCACTATAGGGATAATCGCCCTGAGCAAAGACC | 1.15 ± 0.0852 log2FC
34 | CTCGAGGATATCAAGATCTGGCCTCGGCATTTTAACTGGAACCTCTAGCTAGCCGACTCACTATAGGGATAATCGCCCTGAGCAAAGACC | 1.48 ± 0.0833 log2FC
35 | CTCGAGGATATCAAGATCTGGCCTCGGCCAACTAAAAGGAACCTCTAGCTAGCCGACTCACTATAGGGATAATCGCCCTGAGCAAAGACC | 0.0444 ± 0.126 log2FC
36 | CTCGAGGATATCAAGATCTGGCCTCGGCCTAGTAAAAGGAACCTCTAGCTAGCCGACTCACTATAGGGATAATCGCCCTGAGCAAAGACC | 2.42 ± 0.0781 log2FC
37 | CTCGAGGATATCAAGATCTGGCCTCGGCCCGCTAAAAGGAACCTCTAGCTAGCCGACTCACTATAGGGATAATCGCCCTGAGCAAAGACC | -0.398 ± 0.11 log2FC
38 | CTCGAGGATATCAAGATCTGGCCTCGGCACCCTAAAAGGAACCTCTAGCTAGCCGACTCACTATAGGGATAATCGCCCTGAGCAAAGACC | 0.642 ± 0.0968 log2FC
39 | CTCGAGGATATCAAGATCTGGCCTCGGCGTTTTATCCGGAACCTCTAGCTAGCCGACTCACTATAGGGATAATCGCCCTGAGCAAAGACC | 1 ± 0.0994 log2FC
